Measured values reported in PubChem BioAssay (NCI).
About 83,000 compounds went through this panel and 20% of them were active in at least one assay; those are over-represented in the sample as a whole.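 48-hour exposure, single concentration, 96-well plates; percent growth endpoint where 0 means no net growth. Active: below 10.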 Values without a mark were called inactive. The source made the active and inactive calls.

Tested on: NCI-H460 lung
Assay: NCI-60 one-dose screen, 48 h (100 = growth as untreated, 0 = no growth, -100 = all killed)
Conditions: 10 µM unless noted

Row | Structure (SMILES) | growth
1 | COc1ccc(/C(=C\c2cc(OC)c(OC)c(OC)c2)C(=O)N2CCNCC2)cc1 | 105%
2 | O=c1c2sc3ncc(Cl)cc3c2nnn1-c1cccc(Cl)c1 | 22%
3 | F | 45.1% [6.87 mM]
4 | CC1=C(C(=O)Nc2ccc(F)cc2)C(c2ccc(C)cc2)C2=C(CC(C)(C)CC2=O)N1 (stereo not drawn) | 90.8%
5 | CC[C@H](Nc1nc(N)nc(C2CC2)c1C#N)c1nc2cccc(NCc3ccc(C(=O)NO)cc3)c2c(=O)n1-c1ccccc1 | -15.1% (active)
6 | CC(C)N1CCN(c2ccncc2S(=O)(=O)N2CCN(C)CC2)CC1 | 102%
7 | c1ccc(C(CC2=NCCCN2)c2ccccc2)cc1 | 102%
8 | Clc1ccc2c(c1)-c1ccccc1C1=NCCN12 | 8.92% (active)
9 | O=C(C=P(c1ccccc1)(c1ccccc1)c1ccccc1)CCl | -11.9% (active)
10 | COc1cc(/C=C/C(=O)c2ccc(NC(=O)CSc3nnc(-c4ccc(Cl)cc4)n3-c3ccccc3)cc2)cc(OC)c1OC | 80%
11 | OC(c1cc2cc(Cl)ccc2c2cc(C(F)(F)F)ccc12)C1CCCCN1 (stereo not drawn) | -67.8% (active)
12 | Clc1cc(Br)ccc1-c1ccc(CNCC2CCNCC2)o1 | 9.35% (active)
13 | CN1CCN(Cc2ccc(NC(=O)c3cncc(C#Cc4ncc5cnccn45)c3)cc2C(F)(F)F)CC1 | 52.6%
14 | CC1=C(C(=O)Nc2ccc(F)cc2)C(c2ccc(Cl)cc2)C2=C(CC(C)(C)CC2=O)N1 (stereo not drawn) | 96.4%
15 | CCOC(=O)c1ccc(N(CCC(=O)O)C(C)=O)cc1 | 111%
16 | O=c1[nH]c2cc(Cl)c(Cl)cc2o1 | 109%
17 | CC(COC(=O)c1ccccc1)N1CC2CCC(C1)O2 (stereo not drawn) | 104%
18 | CC[C@H](Nc1nc(C)nc(N)c1C#N)c1nc2cccc(NCc3ccc(C(=O)NO)cc3)c2c(=O)n1-c1ccccc1 | 2.36% (active)
19 | Cc1cc(NC(=O)C2c3ccccc3C(=O)N(CC(C)C)C2c2cccs2)no1 (stereo not drawn) | 69.1%

Row | Structure (SMILES) | growth
20 | Clc1ccc2c(c1)-n1cccc1C(c1ccc3ccccc3c1)=NC2 | 96.7%
21 | CCC1CCc2nc3sc(C(=O)Nc4cccc(F)c4)c(N)c3cc2C1 (stereo not drawn) | 74.5%
22 | CCn1c(CN2CCN(Cc3ccccc3)CC2)nc2cc(NC(=O)c3cccs3)ccc21 | -69.9% (active)
23 | CCN(CC)CCCNc1cccc2c(C)cc(OC)nc12 | 100%
24 | COc1ccc(-c2cn(-c3cccc(C(=O)/C=C/c4ccc(O)c(OC)c4)c3)c(=O)[nH]2)cc1 | 31.7%
25 | COc1ccc(/C=c2\c(=O)n(-c3ccccc3)c3nn4c(n23)=NNC42CCCCC2)cc1 | 101%
26 | CCNC(=S)N(Cc1ccccc1)Cc1ccccc1 | 131%
27 | CCCCCCCCCCCCCCCc1cc(O)ccc1[N+](=O)[O-] | 102%
28 | COC1=CC(c2ccc[nH]2)=N/C1=C\c1[nH]c(C)c(C(=O)CCCCCCCCC(=O)O[C@H]2CC[C@H]3C4CCc5cc(O)ccc5C4CC[C@]23C)c1C (stereo partly drawn) | 14.9%
29 | CCc1oc2ccccc2c1C(=O)c1cc(I)c(O)c(I)c1 | 21.6%
30 | Cc1ccc(N=CNN=C(N)N)cc1 | 120%
31 | CCCCN(CCCC)CCCN=c1nc2c(c(N)n1-c1ccccc1)c(=S)n(-c1ccccc1)c(=S)n2-c1ccccc1 | -95.7% (active)
32 | [Ag].[Ag].[NH-]S(=O)(=O)c1ccc(N=Nc2cc(N=Nc3ccc(S([NH-])(=O)=O)cc3)c3c(NC(=O)C(Cl)Cl)cccc3c2OC(=O)C(Cl)Cl)cc1.[c-]1nccs1.[c-]1nccs1 | 56.7%
33 | COc1cc(NCCCCC(C)N)c2nccc(C)c2c1 (stereo not drawn) | 95.3%
34 | COC(=O)C(C)NC1=C(Cl)C(=O)C(NC(C)C(=O)OC)=C(Cl)C1=O (stereo not drawn) | 95.9%
35 | COc1cc2nccc(Oc3ccc(NC(=O)C4(C(=O)Nc5ccc(F)cc5)CC4)cc3)c2cc1OC(=O)c1ccc(N)cc1 | 24.7%
36 | O=C(NO)c1ccc(NCc2csc3ccccc23)cc1 | 39.8%
37 | COc1ccc2[nH]c(O)c(/C=c3/ccc4c(c3)N=C(c3ccc(F)cc3)N=4)c2c1 | 36.9%
38 | CCN(CC)CCCC(C)N/C(c1cccc(OC)c1)=c1\c(=O)[nH]n(-c2c3ccccc3nc3ccccc23)c(=O)\c1=C(/NC(C)CCCN(CC)CC)c1cccc(OC)c1 (stereo not drawn) | -34.1% (active)
